Source: PubChem BioAssay
KCNQ2 enhance: potentiators of rat KCNQ2 potassium channel; Potassium voltage-gated channel subfamily KQT member 2 (Rattus norvegicus), O88943; CHO-K1 KCNQ2, FluxOR thallium flux fluorescence; hits give high values; B-score at 10 µM; 310,000 compounds, 0.54% hits;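 active = fluorescence ratio B-score at least 3 SD of library B-scores, with initial fluorescence B-score within 3 of them, cut at about 5.3 in these data; same plate scores as AID 2156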;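 also: B-score of peak minus minimum over baseline fluorescence ratio after K+ and Tl+ stimulus; positive B-score means potentiation of KCNQ2 with more thallium influx and brighter signal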
Target sequence (O88943 whole entry, looked up): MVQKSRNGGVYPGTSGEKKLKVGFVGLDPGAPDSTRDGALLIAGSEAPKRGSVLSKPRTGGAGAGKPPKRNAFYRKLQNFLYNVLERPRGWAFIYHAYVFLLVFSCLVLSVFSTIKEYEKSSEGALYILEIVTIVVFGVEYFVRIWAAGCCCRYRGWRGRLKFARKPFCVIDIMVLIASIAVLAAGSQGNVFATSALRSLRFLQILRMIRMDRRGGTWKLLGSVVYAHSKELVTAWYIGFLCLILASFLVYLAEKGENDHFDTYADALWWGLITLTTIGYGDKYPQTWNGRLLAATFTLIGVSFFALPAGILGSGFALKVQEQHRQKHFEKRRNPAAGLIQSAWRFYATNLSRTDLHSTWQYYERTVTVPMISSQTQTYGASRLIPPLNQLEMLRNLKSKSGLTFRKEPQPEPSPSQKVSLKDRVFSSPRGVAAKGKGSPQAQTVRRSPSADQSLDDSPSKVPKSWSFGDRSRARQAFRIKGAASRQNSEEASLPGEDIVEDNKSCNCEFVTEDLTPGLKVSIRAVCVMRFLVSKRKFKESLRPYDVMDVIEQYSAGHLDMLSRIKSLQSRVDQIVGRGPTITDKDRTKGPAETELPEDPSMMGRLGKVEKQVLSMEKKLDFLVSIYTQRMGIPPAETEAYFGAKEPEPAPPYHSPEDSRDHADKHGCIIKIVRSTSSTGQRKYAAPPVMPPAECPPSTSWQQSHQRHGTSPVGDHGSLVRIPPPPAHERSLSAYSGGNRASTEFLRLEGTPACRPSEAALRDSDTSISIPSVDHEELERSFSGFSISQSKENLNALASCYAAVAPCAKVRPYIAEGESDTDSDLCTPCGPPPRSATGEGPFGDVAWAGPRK
KCNQ2 inh: rat KCNQ2 potassium channel inhibitors, primary screen, cell-based, CHO-K1, FluxOR thallium flux, B-score; B-score at 10 µM; 20 min; hits give low values; AID 2156, 2009; Potassium voltage-gated channel subfamily KQT member 2 (Rattus norvegicus), O88943; 310,000 compounds, 1.1% hits;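 active = fluorescence ratio B-score at most minus 3 library SDs, with starting brightness B-score within 2 library SDs, cut at about -5.5 in these data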
KCNQ2 block conf: rat KCNQ2 potassium channel inhibitors, confirmation, cell-based, thallium flux; activity change, negative = inhibition, % at 10 µM; shares compounds with KCNQ2 inh; KCNQ2-expressing cells, inhibition; hits give low values; 1,000 compounds, 57% hits;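 also: 0% = vehicle wells and values are ratio percent relative to vehicle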
KCNQ1 spec: human KCNQ1 channel inhibition, counter-screen for KCNQ2 inhibitor project, cell-based, FluxOR thallium flux; 1,000 compounds, 15% hits; KCNQ1-expressing cells, FluxOR thallium flux fluorescence; hits give low values; shares compounds with KCNQ2 inh; activity change, negative = inhibition, % at 10 µM;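 active = activity change at least 3 SD of negative controls below their mean in both duplicate wells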;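 also: CHO cells stably transfected with KCNQ1 and depolarized by potassium stimulus; peak minus minimum fluorescence over baseline after thallium addition; 0% = vehicle negative control and -100% = blank without thallium stimulus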
CHO Tl ctr: thallium flux change in parental CHO cells, counter-screen for KCNQ2 inhibitor project; activity change, % at 10 µM; hits give low values; 1,000 compounds, 14% hits; shares compounds with KCNQ2 inh;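 also: 0% = vehicle negative controls with stimulus buffer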
KCNQ2 patch conf: rat KCNQ2 channel inhibitors, confirmation, cell-based, automated patch clamp, single concentration. KCNQ2-expressing cells, automated patch clamp current. AID 588531, 2011. calls only at 10 µM. shares compounds with KCNQ2 inh. 550 compounds, 49% hits
* = called active by the depositor; i = inactive; . = no result shown; + = active, no number. Compounds with a hit are over-represented: about 1.6% of the library has one in this group of screens. Unless noted, no rule for the calls is given here.

SMILES	KCNQ2 enhance	KCNQ2 inh	KCNQ2 block conf	KCNQ1 spec	CHO Tl ctr	others
COc1ccc(/C=C(\C#N)C(=O)C(C)(C)n2cncn2)cc1	0.1	i	.	.	.
c1ccc(CN(Cc2cccs2)C(c2cccs2)c2nnnn2C2CCCC2)cc1 (stereo not given)	-8.2	-8.2*	i	i	i
COc1cc(C(C[N+](=O)[O-])c2c(N)n(C)c(=O)n(C)c2=O)ccc1O (stereo not given)	.	i	.	.	.
CN(CC(=O)Nc1ccc([N+](=O)[O-])cc1Br)Cc1c(F)cccc1Cl	-11	-11*	i	i	i
O=C(/C=C/c1ccc2c(c1)OCO2)NCCSCc1c(Cl)cccc1Cl	.	i	.	.	.
Cc1ccccc1CN(C)C(=O)c1ccc2ccccc2n1	0.57	i	.	.	.
O=C(NCc1cccc(Cl)c1)C1CCC(=O)N(CCCN2CCCC2=O)C1 (stereo not given)	0.09	i	.	.	.
CCC1(CC)NC(=O)N(CC(=O)OCC(=O)c2ccccc2OC)C1=O	2.4	i	.	.	.
CNC(=O)/C(=C\c1cccc(Oc2ccccc2)c1)NC(=O)c1ccccc1	.	i	.	.	.
Clc1cccc(Cl)c1/C=C/c1nc2ccccc2[nH]1	-8.7	-8.7*	-36%*	-42%*	-30%*	KCNQ2 patch conf=i
O=C(COc1cccc([N+](=O)[O-])c1)NN1C(=O)c2ccccc2C1=O	1	i	.	.	.
CC(C(=O)NCC1CCCCC1)N(C)Cc1ccc(Cl)cc1 (stereo not given)	-6.7	-6.7*	i	i	i
Cc1cccc(-c2nc(CN3CCCC(C(=O)NC4CCCCCC4)C3)c(C)o2)c1 (stereo not given)	-9.7	-9.7*	-28%*	i	i	KCNQ2 patch conf=+
Cc1cc(-n2c(C)cc(C(=O)CSc3ccc4c(c3)OCCO4)c2C)no1	-6.9	-6.9*	-14%*	i	i	KCNQ2 patch conf=+
COc1ccccc1/C=C/C(=O)OCC(=O)Nc1ccccc1Sc1ccccc1	-6.8	-6.8*	-30%*	i	i	KCNQ2 patch conf=i
CC1(C)OC2OC(C(=O)N/N=C/c3cc(Br)ccc3O)C3OC(C)(C)OC3C2O1 (stereo not given)	1.5	i	.	.	.
Cc1ccc2cc(C(c3nnnn3C3CCCC3)N3CCOCC3)c(=O)[nH]c2c1C (stereo not given)	-9.5	-9.5*	i	i	i
COc1ccc(S(=O)(=O)N2CCCC2)cc1C(C)C	-6.9	-6.9*	.	.	.
CC1Sc2ccc(S(=O)(=O)CCC(=O)NCc3ccc(Cl)cc3)cc2NC1=O (stereo not given)	0.51	i	.	.	.
CCN(CC)C(=O)CSc1nc2ccccc2c(=O)n1CC	0.8	i	.	.	.
CC(C)(C)c1ccccc1OCCOCCNCc1ccccc1	.	i	.	.	.
Cn1c(C(=O)N2CCCCCC2)cc2c(=O)n(C)c3ccccc3c21	0.64	i	.	.	.
CCc1ccc(C(C)NC(=O)/C(C#N)=C\c2cn[nH]c2-c2ccccc2)cc1 (stereo not given)	-9.1	-9.1*	i	i	i
COc1ccccc1C(=O)NC(=O)COC(=O)CNC(=O)c1ccc(Cl)cc1Cl	1.2	i	.	.	.
COCCNC(=O)CCC1CCN(Cc2ccc(-c3ccccc3)cc2)CC1	0.63	i	.	.	.
SMILES	KCNQ2 enhance	KCNQ2 inh	KCNQ2 block conf	KCNQ1 spec	CHO Tl ctr	others
COc1ccccc1N1CCN(C2=Nc3cccc4cccc2c34)CC1	-9	-9*	-34%*	i	i	KCNQ2 patch conf=+
CCCNC(=O)NC(=O)CSc1nncs1	1.5	i	.	.	.
COc1ccc(N2CCN(c3ncnc4scc(-c5ccc(C)cc5)c34)CC2)cc1	3.5	i	.	.	.
CCCCC1CCC(C(=O)OC(C)C(=O)Nc2ccc(NC(C)=O)cc2)CC1 (stereo not given)	0.04	i	.	.	.
CC(C)Cc1ccc(C(C)NC(=O)c2ccc(=O)[nH]c2)cc1 (stereo not given)	0.78	i	.	.	.
COCCCNC(=O)CCCCCNS(=O)(=O)c1ccc(Br)cc1	0.99	i	.	.	.
C=CCn1c(CSCc2ccc(C)cc2)nnc1SCC(=O)NCc1ccccc1	-8.4	-8.4*	-22%*	i	i	KCNQ2 patch conf=+
CC(C)CNC(=O)c1ccc(NC(=O)c2cccs2)cc1	0.01	i	.	.	.
Cc1cc(NC(=O)CSc2ncccc2C(=O)O)no1	.	i	.	.	.
CCOc1cc(NC(=S)NCC2CCCO2)c(OCC)cc1NC(=O)c1ccccc1C (stereo not given)	0.54	i	.	.	.
Cc1cccc(C)c1OCC(=O)Nc1cccc(-c2nnc(-c3ccccc3)o2)c1	-9.5	-9.5*	-28%*	i	i	KCNQ2 patch conf=i
NC(=O)N=Nc1c2[nH]c3ccccc3nc-2c2ccccc12	0.11	i	.	.	.
O=C(Nn1c(-c2ccccc2)nc2ccccc2c1=O)c1ccco1	0.08	i	.	.	.
COc1ccc(CNC(=O)c2csc(Cc3ccc(Cl)cc3)n2)cc1	.	i	.	.	.
Cc1cc(Oc2cnn(C(C)(C)C)c(=O)c2Cl)cc(C(C)C)c1	-11	-11*	-34%*	-30%*	-32%*	KCNQ2 patch conf=i
COc1ccccc1N1CCN(C(=O)c2oc3cc(C)cc(C)c3c2C)CC1	-8.2	-8.2*	i	i	i
Cn1ccc(C(=O)Nc2ccc(Br)cc2Br)n1	0.05	i	.	.	.
Cc1cccc2c3c([nH]c12)CCN(C)C3	0.72	i	.	.	.
O=C(Nc1ccc(NC(=O)c2cccnc2Cl)cc1)c1cccc(Cl)c1	1.2	i	.	.	.
O=C(Cc1ccccc1F)Nc1ccc2c(c1)CCC2	5.2	i	.	.	.
Cc1ccc(-c2nc(C(=O)NCC3CCCO3)cc3c2[nH]c2ccccc23)cc1 (stereo not given)	-12	-12*	-28%*	i	i	KCNQ2 patch conf=i
COc1ccc(CNC(c2ccccc2)c2ccc(Cl)cc2)cc1 (stereo not given)	-8.8	-8.8*	i	i	i
O=C(Nc1sc2c(c1C(=O)O)CCCCC2)c1ccccc1	1.3	i	.	.	.
Cc1cc(NC2CCCCC2)nc(NCc2ccccc2)n1	-8.3	-8.3*	i	i	i
CCN(CC)CCN1C(=O)C2C(C(=O)Nc3ccc(C(C)C)cc3)C3C=CC2(O3)C1C(=O)NC1CCCCC1 (stereo not given)	0.29	i	.	.	.
SMILES	KCNQ2 enhance	KCNQ2 inh	KCNQ2 block conf	KCNQ1 spec	CHO Tl ctr	others
Cc1ccccc1-c1nnc(SCc2ccc(F)cc2)o1	-9.1	-9.1*	i	i	i
Cc1cccnc1NC(=O)CSc1ncnc2sc(C)c(C)c12	.	i	.	.	.
C/C(CC(=O)Nc1ccc(F)cc1)=N\NC(=O)COc1ccccc1	0.24	i	.	.	.
CC(C)CN(CC(C)C)S(=O)(=O)c1cc([N+](=O)[O-])ccc1N1CCCCCC1	-6.1	-6.1*	.	.	.
CN(C)c1nnnn1-c1ccc(OC(F)(F)F)cc1	0.6	i	.	.	.
O=C(COc1c(F)c(F)c(C(F)(F)F)c(F)c1F)Nc1ccc(N2CCOCC2)c(Cl)c1	0.01	i	.	.	.
CN(C(=O)COC(=O)COc1ccc(Cl)cc1)C1CCCCC1	.	i	.	.	.
CCc1noc(C)c1C(=O)N1CCCC1	0.57	i	.	.	.
COc1ccc(CCC(=O)NCc2ccc3c(c2)OCO3)cc1	3	i	.	.	.
C[C@H](NC(=O)c1nc[nH]c1C(=O)NCCCCCN)C(=O)OCc1ccccc1	1.2	i	.	.	.
